# Legend:
# Test in all cases: DAPPL (digital affinity profiling via proximity ligation, sequencing); 10 mM Tris-HCl pH 7.5, 50 mM NaCl, 1 mM DTT, 4% glycerol, room temperature, 30 min; GST-TFs on glutathione beads, 16-mer random dsDNA library, 0.1% formaldehyde crosslink after washing; high values mean tight binding
# FLI1 = biological target: T1, FLI1 (Homo sapiens, UniProt Q01543 1-452); conditions: protein: recombinant; tags: N-terminal GST; dsDNA, one strand shown
# T1 sequence: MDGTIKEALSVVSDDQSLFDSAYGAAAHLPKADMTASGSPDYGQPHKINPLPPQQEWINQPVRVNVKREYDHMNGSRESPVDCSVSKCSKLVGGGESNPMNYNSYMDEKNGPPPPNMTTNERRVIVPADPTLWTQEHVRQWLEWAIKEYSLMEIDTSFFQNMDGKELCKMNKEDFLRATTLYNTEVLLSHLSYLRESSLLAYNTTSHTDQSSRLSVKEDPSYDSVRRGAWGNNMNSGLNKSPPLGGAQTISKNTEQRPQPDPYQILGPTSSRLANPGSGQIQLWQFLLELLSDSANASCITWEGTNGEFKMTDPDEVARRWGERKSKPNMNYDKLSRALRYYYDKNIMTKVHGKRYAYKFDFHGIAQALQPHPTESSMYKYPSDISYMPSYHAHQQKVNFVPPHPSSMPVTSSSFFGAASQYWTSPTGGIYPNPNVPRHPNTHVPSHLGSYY
# Summary of the method: (§1)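 GST fusions of human transcription factors were expressed in yeast and captured with glutathione beads. Once given DNA barcodes and pooled alongside a tag-only sample, they were incubated for 30 min at room temperature with 200 nmole of a random double-stranded 16-mer DNA library in Tris/NaCl/DTT/glycerol buffer, then washed, crosslinked (0.1% formaldehyde), proximity-ligated, PCR-amplified and sequenced on an Illumina NextSeq500. The binding signal of each hexamer is its read frequency for a factor divided by its frequency for the tag-only sample.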
# ELK1 = biological target: T2, ELK1 (Homo sapiens, UniProt P19419 1-428); conditions: protein: recombinant; tags: N-terminal GST; dsDNA, one strand shown
# T2 sequence: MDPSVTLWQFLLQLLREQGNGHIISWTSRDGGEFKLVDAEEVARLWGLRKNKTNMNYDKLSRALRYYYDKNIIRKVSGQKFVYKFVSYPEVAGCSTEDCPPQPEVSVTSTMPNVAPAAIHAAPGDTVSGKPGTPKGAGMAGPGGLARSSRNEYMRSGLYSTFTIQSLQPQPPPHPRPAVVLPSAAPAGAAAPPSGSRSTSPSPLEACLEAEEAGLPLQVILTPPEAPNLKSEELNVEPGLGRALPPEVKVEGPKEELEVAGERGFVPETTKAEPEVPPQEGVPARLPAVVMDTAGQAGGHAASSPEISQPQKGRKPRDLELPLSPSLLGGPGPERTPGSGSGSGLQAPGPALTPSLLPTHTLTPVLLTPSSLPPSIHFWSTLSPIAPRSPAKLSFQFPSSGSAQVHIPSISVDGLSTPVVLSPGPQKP
# Summary of the method: as §1
# GABPA = biological target: T3, GABPA (Homo sapiens, UniProt Q06546 1-454); conditions: protein: recombinant; tags: N-terminal GST; dsDNA, one strand shown
# T3 sequence: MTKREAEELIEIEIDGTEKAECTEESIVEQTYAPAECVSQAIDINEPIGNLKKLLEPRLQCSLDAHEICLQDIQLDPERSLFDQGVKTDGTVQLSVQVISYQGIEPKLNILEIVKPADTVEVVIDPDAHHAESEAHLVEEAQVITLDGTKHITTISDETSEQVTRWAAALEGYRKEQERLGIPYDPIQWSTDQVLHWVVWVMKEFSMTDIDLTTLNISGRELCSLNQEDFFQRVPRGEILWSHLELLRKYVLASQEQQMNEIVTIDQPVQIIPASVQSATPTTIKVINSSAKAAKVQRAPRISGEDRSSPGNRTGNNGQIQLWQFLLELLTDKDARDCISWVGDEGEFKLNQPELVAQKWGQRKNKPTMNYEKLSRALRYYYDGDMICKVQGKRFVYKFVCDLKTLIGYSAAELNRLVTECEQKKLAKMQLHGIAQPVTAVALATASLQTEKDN
# Summary of the method: as §1
# ERG = biological target: T4, ERG (Homo sapiens, UniProt P11308 1-479); conditions: protein: recombinant; tags: N-terminal GST; dsDNA, one strand shown
# T4 sequence: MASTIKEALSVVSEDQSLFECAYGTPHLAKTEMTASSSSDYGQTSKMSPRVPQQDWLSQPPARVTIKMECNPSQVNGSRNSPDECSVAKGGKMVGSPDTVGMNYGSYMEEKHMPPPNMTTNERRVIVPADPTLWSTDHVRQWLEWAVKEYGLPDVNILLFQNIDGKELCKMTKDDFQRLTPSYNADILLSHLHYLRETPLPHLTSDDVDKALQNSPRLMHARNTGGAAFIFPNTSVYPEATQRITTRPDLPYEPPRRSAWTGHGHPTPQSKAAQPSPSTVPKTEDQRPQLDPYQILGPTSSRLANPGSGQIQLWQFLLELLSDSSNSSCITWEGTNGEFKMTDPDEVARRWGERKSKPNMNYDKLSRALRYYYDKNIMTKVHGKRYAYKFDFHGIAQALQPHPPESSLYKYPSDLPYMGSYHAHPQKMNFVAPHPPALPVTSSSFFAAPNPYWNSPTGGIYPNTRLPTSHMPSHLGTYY
# Summary of the method: as §1
# ELF1 = ELF1 (Homo sapiens, UniProt P32519 1-619); conditions: protein: recombinant; tags: N-terminal GST; dsDNA, one strand shown
# ELF1, sequence (P32519 whole entry): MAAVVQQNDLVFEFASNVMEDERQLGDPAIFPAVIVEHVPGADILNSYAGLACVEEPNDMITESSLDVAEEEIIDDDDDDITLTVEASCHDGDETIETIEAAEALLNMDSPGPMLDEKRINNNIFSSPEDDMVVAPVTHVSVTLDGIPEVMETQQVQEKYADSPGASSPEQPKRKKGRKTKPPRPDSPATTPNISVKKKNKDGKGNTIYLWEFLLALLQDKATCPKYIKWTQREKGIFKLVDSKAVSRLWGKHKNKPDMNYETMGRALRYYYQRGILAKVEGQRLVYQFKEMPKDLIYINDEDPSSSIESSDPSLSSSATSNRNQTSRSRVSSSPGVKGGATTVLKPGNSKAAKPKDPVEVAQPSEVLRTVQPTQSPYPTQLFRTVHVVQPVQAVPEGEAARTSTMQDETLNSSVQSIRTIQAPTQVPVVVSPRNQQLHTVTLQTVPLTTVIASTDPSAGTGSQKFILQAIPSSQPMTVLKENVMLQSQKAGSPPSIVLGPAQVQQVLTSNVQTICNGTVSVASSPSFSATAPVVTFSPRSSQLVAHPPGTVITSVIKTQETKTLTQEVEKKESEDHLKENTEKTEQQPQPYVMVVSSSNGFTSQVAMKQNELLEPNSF
# Summary of the method: as §1
# EHF = biological target: T5, EHF (Homo sapiens, UniProt Q9NZC4 1-300); conditions: protein: recombinant; tags: N-terminal GST; dsDNA, one strand shown
# T5 sequence: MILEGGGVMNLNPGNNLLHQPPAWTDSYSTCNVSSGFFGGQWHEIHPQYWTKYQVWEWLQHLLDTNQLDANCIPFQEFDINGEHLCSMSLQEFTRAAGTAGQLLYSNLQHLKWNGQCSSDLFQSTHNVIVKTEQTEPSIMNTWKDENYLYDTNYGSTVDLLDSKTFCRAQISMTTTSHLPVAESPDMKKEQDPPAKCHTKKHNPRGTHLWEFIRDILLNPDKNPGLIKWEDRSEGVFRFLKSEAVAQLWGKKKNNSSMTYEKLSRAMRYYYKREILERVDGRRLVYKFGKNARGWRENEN
# Summary of the method: as §1
# SPI1 = SPI1 (Homo sapiens, UniProt P17947 1-270); conditions: protein: recombinant; tags: N-terminal GST; dsDNA, one strand shown
# Summary of the method: as §1
# SPIB = SPIB (Homo sapiens, UniProt Q01892 1-262); conditions: protein: recombinant; tags: N-terminal GST; dsDNA, one strand shown
# SPIB, sequence (Q01892 whole entry): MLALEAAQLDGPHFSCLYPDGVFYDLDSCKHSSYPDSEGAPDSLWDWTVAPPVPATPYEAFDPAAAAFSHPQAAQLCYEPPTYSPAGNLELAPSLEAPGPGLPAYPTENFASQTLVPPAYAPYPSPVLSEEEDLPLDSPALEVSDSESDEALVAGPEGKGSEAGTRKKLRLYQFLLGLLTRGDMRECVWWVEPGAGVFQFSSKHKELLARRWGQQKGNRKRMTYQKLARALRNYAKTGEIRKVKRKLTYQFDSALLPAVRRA
# Summary of the method: as §1
# ELK3 = biological target: T6, ELK3 (Homo sapiens, UniProt P41970 1-407); conditions: protein: recombinant; tags: N-terminal GST; dsDNA, one strand shown
# T6 sequence: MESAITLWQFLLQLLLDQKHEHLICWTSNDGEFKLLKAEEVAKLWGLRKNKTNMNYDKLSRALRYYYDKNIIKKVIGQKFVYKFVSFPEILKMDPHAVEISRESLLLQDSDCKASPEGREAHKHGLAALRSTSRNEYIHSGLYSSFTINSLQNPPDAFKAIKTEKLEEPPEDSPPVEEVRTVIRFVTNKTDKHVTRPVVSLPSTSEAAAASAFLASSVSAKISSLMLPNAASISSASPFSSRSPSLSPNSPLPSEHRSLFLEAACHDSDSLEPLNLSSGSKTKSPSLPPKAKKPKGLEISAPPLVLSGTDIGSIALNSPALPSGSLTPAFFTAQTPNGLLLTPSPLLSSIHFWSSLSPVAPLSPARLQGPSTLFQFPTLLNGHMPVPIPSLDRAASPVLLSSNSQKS
# Summary of the method: as §1
# FEV = biological target: T7, FEV (Homo sapiens, UniProt Q99581 1-238); conditions: protein: recombinant; tags: N-terminal GST; dsDNA, one strand shown
# T7 sequence: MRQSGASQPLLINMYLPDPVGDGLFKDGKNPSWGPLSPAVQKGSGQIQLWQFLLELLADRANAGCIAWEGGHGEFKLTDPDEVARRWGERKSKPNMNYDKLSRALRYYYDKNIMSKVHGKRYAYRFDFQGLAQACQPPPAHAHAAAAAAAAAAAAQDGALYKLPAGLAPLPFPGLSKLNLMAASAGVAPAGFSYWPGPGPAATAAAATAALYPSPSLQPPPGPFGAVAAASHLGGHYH
# Summary of the method: as §1
# ETV5 = ETV5 (Homo sapiens, UniProt P41161 1-510); conditions: protein: recombinant; tags: N-terminal GST; dsDNA, one strand shown
# ETV5, sequence (P41161 whole entry): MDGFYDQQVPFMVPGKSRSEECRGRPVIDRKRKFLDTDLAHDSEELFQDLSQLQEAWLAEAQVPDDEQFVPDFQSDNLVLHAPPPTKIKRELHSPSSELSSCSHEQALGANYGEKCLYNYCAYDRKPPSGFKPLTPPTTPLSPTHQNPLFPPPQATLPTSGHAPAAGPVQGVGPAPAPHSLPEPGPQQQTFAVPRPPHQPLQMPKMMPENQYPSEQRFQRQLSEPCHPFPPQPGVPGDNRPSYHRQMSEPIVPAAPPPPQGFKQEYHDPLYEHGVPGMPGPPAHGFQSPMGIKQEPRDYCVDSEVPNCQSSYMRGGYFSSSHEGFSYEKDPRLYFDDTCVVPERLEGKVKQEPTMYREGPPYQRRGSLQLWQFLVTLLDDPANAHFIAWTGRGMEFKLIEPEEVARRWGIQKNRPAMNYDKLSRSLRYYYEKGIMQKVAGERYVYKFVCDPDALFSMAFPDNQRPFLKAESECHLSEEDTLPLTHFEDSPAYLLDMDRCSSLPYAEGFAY
# Summary of the method: as §1
# HSF1 = HSF1 (Homo sapiens, UniProt Q00613 1-529); conditions: protein: recombinant; tags: N-terminal GST; chain copies: 3; dsDNA, one strand shown
# HSF1, sequence (Q00613 whole entry): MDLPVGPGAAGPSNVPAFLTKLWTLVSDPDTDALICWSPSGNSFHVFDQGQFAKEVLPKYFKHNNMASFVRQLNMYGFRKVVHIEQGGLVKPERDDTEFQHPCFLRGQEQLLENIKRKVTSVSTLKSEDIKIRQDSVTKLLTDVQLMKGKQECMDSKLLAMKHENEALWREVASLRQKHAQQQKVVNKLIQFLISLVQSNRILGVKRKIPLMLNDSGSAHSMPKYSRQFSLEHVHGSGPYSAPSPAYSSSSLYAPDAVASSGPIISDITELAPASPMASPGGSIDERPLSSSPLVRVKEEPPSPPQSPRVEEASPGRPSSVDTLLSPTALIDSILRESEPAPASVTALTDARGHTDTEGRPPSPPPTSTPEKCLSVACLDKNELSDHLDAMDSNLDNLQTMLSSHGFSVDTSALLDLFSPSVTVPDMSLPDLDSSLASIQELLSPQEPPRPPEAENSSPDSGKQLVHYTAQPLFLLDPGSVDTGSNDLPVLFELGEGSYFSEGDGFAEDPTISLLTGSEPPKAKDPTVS
# Summary of the method: as §1
# SPIC = biological target: T8, SPIC (Homo sapiens, UniProt Q8N5J4 1-248); conditions: protein: recombinant; tags: N-terminal GST; dsDNA, one strand shown
# T8 sequence: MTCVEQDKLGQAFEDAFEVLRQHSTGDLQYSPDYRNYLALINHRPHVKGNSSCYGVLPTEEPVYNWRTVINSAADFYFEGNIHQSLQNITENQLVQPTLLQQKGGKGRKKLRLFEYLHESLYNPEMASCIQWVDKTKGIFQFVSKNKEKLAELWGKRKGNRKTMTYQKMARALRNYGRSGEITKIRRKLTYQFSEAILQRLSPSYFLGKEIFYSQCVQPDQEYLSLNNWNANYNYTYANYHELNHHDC
# Summary of the method: as §1
# ELF4 = ELF4 (Homo sapiens, UniProt Q99607 1-663); conditions: protein: recombinant; tags: N-terminal GST; dsDNA, one strand shown
# ELF4, sequence (Q99607 whole entry): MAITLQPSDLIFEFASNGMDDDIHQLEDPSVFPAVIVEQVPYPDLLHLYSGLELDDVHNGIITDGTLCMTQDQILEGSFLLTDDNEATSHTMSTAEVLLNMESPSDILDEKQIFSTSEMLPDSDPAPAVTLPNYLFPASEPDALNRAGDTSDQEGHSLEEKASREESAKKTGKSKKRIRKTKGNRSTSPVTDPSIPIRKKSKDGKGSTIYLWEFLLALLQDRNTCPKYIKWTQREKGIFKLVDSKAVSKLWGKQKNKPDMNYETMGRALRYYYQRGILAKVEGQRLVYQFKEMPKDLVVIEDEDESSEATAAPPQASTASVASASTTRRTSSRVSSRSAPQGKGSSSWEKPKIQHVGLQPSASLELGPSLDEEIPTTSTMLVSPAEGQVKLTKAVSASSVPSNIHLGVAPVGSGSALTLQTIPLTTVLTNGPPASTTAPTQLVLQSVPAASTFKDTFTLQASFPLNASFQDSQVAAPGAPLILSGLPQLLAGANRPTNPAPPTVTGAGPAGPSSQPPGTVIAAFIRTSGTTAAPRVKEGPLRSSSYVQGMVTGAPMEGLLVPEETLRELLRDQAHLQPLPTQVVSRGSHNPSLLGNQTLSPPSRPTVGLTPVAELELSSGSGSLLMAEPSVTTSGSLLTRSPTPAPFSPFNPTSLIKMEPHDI
# Summary of the method: as §1
# ELK4 = biological target: T9, ELK4 (Homo sapiens, UniProt P28324-2 1-405); conditions: protein: recombinant; tags: N-terminal GST; dsDNA, one strand shown
# T9 sequence: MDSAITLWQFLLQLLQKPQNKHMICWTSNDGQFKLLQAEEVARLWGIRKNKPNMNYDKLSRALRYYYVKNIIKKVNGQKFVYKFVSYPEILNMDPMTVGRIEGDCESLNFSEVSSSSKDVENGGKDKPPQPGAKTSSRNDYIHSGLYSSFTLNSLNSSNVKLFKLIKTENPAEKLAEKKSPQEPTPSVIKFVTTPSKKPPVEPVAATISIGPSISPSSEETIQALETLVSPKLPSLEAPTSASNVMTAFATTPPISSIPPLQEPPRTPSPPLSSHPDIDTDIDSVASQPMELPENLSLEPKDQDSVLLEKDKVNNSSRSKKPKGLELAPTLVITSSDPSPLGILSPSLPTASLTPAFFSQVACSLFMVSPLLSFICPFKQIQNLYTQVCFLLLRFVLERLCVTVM
# Summary of the method: as §1
# ETV2 = biological target: T10, ETV2 (Homo sapiens, UniProt O00321 1-342); conditions: protein: recombinant; tags: N-terminal GST; dsDNA, one strand shown
# T10 sequence: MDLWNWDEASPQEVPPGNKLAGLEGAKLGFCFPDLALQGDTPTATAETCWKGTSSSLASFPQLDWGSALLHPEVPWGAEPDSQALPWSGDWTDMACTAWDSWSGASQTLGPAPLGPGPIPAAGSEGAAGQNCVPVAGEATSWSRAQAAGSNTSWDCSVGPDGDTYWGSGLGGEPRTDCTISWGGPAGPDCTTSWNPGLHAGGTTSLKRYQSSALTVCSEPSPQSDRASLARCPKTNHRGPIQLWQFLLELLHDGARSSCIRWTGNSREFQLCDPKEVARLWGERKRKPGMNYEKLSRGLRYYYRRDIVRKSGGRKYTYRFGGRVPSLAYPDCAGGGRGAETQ
# Summary of the method: as §1
# ELF3 = biological target: T11, ELF3 (Homo sapiens, UniProt P78545 1-371); conditions: protein: recombinant; tags: N-terminal GST; dsDNA, one strand shown
# T11 sequence: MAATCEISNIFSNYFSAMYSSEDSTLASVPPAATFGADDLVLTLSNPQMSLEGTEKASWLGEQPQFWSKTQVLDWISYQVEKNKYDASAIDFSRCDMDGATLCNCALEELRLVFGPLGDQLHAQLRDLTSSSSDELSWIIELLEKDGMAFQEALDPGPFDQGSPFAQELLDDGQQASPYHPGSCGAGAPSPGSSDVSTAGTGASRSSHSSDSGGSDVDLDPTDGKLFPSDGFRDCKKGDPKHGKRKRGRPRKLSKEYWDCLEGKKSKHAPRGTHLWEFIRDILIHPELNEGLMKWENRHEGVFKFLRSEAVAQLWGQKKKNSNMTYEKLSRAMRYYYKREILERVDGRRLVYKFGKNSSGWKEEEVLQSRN
# Summary of the method: as §1
# CRX = CRX (Homo sapiens, UniProt O43186 1-299); conditions: protein: recombinant; tags: N-terminal GST; dsDNA, one strand shown
# CRX, sequence (O43186 whole entry): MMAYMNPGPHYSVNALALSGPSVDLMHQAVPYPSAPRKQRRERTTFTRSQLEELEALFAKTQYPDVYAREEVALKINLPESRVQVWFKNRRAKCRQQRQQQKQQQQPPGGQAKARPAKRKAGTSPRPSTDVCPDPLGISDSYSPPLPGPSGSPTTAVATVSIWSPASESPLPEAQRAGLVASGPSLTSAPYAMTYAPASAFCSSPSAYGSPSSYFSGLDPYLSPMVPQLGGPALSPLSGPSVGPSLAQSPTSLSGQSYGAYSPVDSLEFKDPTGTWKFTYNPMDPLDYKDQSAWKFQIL
# Summary of the method: as §1
# ETV1 = ETV1 (Homo sapiens, UniProt P50549 1-477); conditions: protein: recombinant; tags: N-terminal GST; dsDNA, one strand shown
# ETV1, sequence (P50549 whole entry): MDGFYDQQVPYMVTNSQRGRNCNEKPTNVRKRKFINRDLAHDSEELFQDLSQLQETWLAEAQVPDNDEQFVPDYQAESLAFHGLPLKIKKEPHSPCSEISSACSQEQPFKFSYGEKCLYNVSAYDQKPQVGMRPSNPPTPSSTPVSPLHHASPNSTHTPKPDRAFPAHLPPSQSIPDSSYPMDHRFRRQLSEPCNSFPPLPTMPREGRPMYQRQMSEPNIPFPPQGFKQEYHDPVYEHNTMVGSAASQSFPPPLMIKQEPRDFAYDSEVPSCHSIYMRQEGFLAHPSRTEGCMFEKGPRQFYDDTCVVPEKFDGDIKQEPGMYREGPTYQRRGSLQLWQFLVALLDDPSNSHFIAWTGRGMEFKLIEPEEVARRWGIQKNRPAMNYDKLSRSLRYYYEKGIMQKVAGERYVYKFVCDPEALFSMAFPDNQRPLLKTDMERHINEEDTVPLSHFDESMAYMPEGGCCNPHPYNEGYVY
# Summary of the method: as §1
sequence,measurement,setting,value
CTCCCT,binding signal,FLI1,"1.61 fold enrichment (6-mer frequency, TF over GST control)"
same,binding signal,ELK1,"1.43 fold enrichment (6-mer frequency, TF over GST control)"
same,binding signal,GABPA,"1.54 fold enrichment (6-mer frequency, TF over GST control)"
same,binding signal,ERG,"1.62 fold enrichment (6-mer frequency, TF over GST control)"
same,binding signal,ELF1,"1.68 fold enrichment (6-mer frequency, TF over GST control)"
same,binding signal,EHF,"1.52 fold enrichment (6-mer frequency, TF over GST control)"
same,binding signal,SPI1,"1.49 fold enrichment (6-mer frequency, TF over GST control)"
same,binding signal,SPIB,"1.66 fold enrichment (6-mer frequency, TF over GST control)"
same,binding signal,ELK3,"1.5 fold enrichment (6-mer frequency, TF over GST control)"
same,binding signal,FEV,"1.44 fold enrichment (6-mer frequency, TF over GST control)"
same,binding signal,ETV5,"1.73 fold enrichment (6-mer frequency, TF over GST control)"
same,binding signal,HSF1,"1.32 fold enrichment (6-mer frequency, TF over GST control)"
same,binding signal,SPIC,"1.38 fold enrichment (6-mer frequency, TF over GST control)"
same,binding signal,ELF4,"1.59 fold enrichment (6-mer frequency, TF over GST control)"
same,binding signal,ELK4,"1.41 fold enrichment (6-mer frequency, TF over GST control)"
same,binding signal,ETV2,"1.51 fold enrichment (6-mer frequency, TF over GST control)"
same,binding signal,ELF3,"1.48 fold enrichment (6-mer frequency, TF over GST control)"
same,binding signal,CRX,"1.36 fold enrichment (6-mer frequency, TF over GST control)"
same,binding signal,ETV1,"1.44 fold enrichment (6-mer frequency, TF over GST control)"

# Reference: publication PMC7862700, “An all-to-all approach to the identification of sequence-specific readers for epigenetic DNA modifications on cytosine”
